# Test results taken from the supplement of paper PMC10849652.
# Targets with a hit are over-represented here; the source holds about 8,800 in all. About 0.5% of all pairs of compound and target were hits. Values without a mark were called inactive.
# Compound: COc1cc2nc(-c3cc(F)ccc3O)nc(N[C@@H]3CNC[C@H]3C(C)(C)O)c2cc1OC
# Assay: log2 fold change, soluble protein after heating vs DMSO (PISA); higher = thermal stabilisation; K562 lysate, 10 uM; active = over 0.2 and 3.5 SD of the protein, either way, in both replicates (recomputed)
# Procedure, shortened: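 To prepare the extract, K562 pellets were dounce-homogenised in PBS pH 7.4 with 1 mM MgCl2, giving crude material at 1 mg/mL protein. This was treated with 10 μM compound for 30 min, then heated in aliquots for 3 min over 48°C-58°C before pooling and addition of NP-40 to 0.5% at 4°C. Centrifugation at 21,000xg for 90 min left soluble protein in the supernatant, which TMTpro 16plex LC-MS/MS quantified with equalised channel sums. Results are log-two fold changes in thermal stability compared with solvent controls, from duplicates.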
# Chain of UniProt Q8N4J0 (Q8N4J0 whole entry, looked up): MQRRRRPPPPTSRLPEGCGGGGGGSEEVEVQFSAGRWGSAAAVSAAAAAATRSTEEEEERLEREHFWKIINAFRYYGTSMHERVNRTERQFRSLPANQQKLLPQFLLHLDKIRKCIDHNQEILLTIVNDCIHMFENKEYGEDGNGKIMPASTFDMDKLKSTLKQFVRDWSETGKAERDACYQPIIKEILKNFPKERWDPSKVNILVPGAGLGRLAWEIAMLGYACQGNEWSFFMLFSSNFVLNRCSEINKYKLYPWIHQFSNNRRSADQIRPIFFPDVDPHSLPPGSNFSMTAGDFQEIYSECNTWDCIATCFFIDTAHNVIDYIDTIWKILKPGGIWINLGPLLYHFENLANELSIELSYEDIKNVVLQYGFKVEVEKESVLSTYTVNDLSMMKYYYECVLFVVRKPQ
# Chain of UniProt P33681 (P33681 whole entry, looked up): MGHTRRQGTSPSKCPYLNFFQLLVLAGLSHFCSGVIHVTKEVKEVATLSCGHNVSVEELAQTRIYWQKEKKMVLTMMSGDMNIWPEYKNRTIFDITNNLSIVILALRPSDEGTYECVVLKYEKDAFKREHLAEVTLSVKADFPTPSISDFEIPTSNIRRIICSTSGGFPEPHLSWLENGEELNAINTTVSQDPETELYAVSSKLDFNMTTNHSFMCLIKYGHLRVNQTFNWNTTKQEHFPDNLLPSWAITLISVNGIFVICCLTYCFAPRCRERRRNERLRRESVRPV
# Chain of UniProt Q8TCD1 (Q8TCD1 whole entry, looked up): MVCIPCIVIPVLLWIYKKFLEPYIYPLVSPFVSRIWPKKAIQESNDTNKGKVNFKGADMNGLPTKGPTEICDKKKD
# Chain of UniProt O60826 (O60826 whole entry, looked up): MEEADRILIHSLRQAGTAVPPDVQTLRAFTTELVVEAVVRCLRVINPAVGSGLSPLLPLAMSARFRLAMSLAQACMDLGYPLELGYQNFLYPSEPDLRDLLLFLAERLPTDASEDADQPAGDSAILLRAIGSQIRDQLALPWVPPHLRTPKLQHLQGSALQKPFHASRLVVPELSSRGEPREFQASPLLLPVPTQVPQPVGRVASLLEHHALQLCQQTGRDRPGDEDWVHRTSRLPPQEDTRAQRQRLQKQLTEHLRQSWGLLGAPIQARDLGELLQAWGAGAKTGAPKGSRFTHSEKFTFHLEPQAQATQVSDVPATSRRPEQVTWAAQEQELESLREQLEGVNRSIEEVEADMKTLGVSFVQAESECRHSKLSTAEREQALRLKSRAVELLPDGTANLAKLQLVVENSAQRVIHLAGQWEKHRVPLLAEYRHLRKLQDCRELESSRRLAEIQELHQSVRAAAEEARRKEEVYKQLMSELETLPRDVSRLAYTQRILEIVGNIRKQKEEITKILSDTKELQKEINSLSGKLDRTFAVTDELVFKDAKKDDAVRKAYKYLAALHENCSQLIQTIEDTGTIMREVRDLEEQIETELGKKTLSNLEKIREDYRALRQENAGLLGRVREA
# Chain of UniProt P25440 (P25440 whole entry, looked up): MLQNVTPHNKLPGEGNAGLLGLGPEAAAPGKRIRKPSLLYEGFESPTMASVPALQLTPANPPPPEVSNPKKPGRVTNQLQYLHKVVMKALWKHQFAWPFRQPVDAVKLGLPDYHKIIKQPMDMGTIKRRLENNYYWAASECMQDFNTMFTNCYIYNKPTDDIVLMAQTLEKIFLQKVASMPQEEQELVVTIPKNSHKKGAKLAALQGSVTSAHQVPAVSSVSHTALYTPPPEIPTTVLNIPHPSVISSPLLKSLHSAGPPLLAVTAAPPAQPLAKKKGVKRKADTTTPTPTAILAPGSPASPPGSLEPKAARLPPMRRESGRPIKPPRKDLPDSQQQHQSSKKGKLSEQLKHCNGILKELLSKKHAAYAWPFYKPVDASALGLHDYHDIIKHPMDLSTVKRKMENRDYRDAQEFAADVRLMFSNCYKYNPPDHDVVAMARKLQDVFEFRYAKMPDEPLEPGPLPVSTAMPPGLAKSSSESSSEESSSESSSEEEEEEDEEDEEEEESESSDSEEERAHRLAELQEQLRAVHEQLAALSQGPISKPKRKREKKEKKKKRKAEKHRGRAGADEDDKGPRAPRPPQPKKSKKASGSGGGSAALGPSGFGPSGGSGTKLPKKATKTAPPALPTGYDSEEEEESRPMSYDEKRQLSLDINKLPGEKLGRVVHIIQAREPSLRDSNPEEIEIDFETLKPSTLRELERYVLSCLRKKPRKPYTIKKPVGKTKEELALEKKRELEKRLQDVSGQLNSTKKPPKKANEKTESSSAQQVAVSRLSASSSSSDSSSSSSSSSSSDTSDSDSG
# Chain of UniProt Q00535 (Q00535 whole entry, looked up): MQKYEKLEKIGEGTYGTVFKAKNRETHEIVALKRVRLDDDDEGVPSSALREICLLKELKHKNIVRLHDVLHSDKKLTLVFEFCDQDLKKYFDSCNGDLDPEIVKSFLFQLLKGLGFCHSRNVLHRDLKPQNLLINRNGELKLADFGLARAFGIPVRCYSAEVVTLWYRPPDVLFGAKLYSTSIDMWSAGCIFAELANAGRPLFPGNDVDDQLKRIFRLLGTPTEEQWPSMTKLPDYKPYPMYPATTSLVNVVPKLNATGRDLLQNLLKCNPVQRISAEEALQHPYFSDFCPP
# Chain of UniProt Q9UL45 (Q9UL45 whole entry, looked up): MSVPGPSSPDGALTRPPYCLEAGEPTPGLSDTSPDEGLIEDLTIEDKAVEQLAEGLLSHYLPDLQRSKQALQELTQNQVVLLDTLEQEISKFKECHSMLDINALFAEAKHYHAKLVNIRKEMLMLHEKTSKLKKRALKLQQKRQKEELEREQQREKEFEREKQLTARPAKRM
# Chain of UniProt Q9Y6K0 (Q9Y6K0 whole entry, looked up): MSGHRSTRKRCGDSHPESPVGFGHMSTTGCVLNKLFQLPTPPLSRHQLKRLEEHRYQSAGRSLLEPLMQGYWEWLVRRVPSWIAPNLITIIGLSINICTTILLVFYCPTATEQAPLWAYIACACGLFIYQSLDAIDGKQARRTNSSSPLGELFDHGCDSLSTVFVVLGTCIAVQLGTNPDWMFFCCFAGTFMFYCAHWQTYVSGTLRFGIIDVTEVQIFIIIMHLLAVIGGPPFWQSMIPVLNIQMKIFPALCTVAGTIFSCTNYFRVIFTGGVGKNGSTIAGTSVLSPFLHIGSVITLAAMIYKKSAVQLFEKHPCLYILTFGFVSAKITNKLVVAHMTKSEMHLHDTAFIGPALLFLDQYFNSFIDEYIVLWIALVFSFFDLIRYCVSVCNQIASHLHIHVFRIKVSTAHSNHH
# Chain of UniProt O00311 (O00311 whole entry, looked up): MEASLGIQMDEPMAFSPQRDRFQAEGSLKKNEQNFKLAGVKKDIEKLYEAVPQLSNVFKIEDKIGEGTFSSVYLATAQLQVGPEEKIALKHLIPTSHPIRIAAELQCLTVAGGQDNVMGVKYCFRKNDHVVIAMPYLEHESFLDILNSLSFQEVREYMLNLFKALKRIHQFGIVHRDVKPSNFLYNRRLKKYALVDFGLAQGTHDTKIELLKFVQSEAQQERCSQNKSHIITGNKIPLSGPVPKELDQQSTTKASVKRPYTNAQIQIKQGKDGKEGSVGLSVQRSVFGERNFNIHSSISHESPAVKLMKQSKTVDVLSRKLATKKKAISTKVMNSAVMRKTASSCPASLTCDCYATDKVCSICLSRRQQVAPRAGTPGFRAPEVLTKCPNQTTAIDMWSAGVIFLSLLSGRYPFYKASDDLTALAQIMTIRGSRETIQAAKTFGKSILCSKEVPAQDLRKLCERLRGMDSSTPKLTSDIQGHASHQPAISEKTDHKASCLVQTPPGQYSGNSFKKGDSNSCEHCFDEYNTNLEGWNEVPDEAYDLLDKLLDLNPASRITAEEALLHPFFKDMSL
# Chain of UniProt P21127 (P21127 whole entry, looked up): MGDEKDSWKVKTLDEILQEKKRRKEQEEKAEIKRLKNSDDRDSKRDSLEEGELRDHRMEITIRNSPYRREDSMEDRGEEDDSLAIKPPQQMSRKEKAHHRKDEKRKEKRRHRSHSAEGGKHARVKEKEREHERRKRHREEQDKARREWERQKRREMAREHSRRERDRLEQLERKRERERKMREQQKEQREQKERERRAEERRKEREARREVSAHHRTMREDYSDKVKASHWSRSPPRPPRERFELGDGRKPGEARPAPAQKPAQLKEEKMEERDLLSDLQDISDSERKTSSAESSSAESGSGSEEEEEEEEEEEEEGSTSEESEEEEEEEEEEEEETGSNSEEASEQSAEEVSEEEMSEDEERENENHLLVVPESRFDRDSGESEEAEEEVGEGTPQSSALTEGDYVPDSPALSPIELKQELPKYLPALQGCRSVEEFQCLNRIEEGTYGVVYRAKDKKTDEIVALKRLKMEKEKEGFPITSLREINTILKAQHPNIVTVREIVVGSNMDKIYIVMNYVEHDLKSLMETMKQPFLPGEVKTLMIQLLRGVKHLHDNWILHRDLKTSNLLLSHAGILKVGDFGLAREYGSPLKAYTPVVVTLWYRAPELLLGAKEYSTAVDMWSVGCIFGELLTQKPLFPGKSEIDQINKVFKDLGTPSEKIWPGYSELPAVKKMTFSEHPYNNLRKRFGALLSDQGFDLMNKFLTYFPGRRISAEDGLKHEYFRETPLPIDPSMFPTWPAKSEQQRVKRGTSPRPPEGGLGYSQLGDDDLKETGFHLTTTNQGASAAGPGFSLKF
# Chain of UniProt Q6P4E1 (Q6P4E1 whole entry, looked up): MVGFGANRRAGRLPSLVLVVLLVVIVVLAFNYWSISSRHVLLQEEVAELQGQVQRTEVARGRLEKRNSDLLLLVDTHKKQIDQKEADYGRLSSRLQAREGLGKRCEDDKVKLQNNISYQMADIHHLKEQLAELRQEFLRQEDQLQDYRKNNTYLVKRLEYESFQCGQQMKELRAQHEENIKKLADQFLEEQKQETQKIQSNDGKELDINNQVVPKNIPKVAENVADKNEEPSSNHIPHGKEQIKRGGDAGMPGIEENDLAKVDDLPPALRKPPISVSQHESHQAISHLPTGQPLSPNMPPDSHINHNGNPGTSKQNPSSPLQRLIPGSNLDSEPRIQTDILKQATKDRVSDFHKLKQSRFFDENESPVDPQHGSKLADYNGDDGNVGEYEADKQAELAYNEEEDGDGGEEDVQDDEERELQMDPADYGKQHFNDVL
row,Target,log2 fold change
1,CEBPZOS (UniProt A8MTT3),-0.099
2,CDKN1C (UniProt P49918),0.046
3,BCKDHB (UniProt P21953),-0.015
4,CD80 (UniProt P33681),-0.011
5,BNIP1 (UniProt Q12981),0.004
6,CCNK isoform 4 (UniProt O75909),0
7,CBX5 (UniProt P45973),0.021
8,C18orf32 (UniProt Q8TCD1),-0.019
9,BRD2 isoform 2 (UniProt P25440),0.019
10,CDK5 (UniProt Q00535),0.03
11,CEP120 (UniProt Q8N960),0.038
12,BLOC1S6 (UniProt Q9UL45),-0.036
13,BMS1 (UniProt Q14692),-0.01
14,ATR (UniProt Q13535),0.077
15,CARNMT1 (UniProt Q8N4J0),0.026
16,CDC7 (UniProt O00311),-0.04
17,CARD11 (UniProt Q9BXL7),0.025
18,BRAF (UniProt P15056),-0.019
19,BRD4 (UniProt O60885),-0.03

row,Target,log2 fold change
1,CAPNS1 (UniProt P04632),-0.051
2,CDC25C (UniProt P30307),0.04
3,CASC4 (UniProt Q6P4E1),-0.004
4,CCNB1 (UniProt P14635),0.407 (active)
5,BTAF1 (UniProt O14981),-0.008
6,CCDC51 (UniProt Q96ER9),-0.066
7,ATM (UniProt Q13315),0.078
8,CDC42BPA isoform 6 (UniProt Q5VT25),-0.019
9,CDK11B (UniProt P21127),-0.036
10,CENPQ (UniProt Q7L2Z9),-0.068
11,CEPT1 (UniProt Q9Y6K0),-0.123
12,CD63 (UniProt P08962),-0.02
13,CHAC2 (UniProt Q8WUX2),-0.007
14,C3 (UniProt P01024),-0.005
15,CHCHD4 isoform 2 (UniProt Q8N4Q1),0.016
16,CHD1L (UniProt Q86WJ1),-0.002
17,CCDC22 (UniProt O60826),-0.009
18,C2CD5 isoform 3 (UniProt Q86YS7),0.016
